According to PubChem BioAssay (Tox21):
Values without a mark were called inactive. Results filed as inconclusive are left out. A call without a number means that no potency is given here. Calls of active or inactive are those of the source. Unless noted, the call rests on the fitted dose curve; in most records, active means well fitted curve in the direction sought with a large enough effect in the repeat runs; inconclusive means weak or mixed curves; inactive means no such curve, though single readings can be large; an effect the other way counts as inactive or inconclusive.

Columns and labels:
[1] = qHTS assay for small molecule agonists of the p53 signaling pathway (AID 651631; calls by dose curve; further: nearly all actives have a fitted effect of over 15% in size; further: potency means the concentration at half of the fitted maximal effect)
Procedure, shortened: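 Readout was fluorescence from the LiveBLAzer FRET substrate, applied for 2 h at room temperature after 16 h compound exposure at 37 °C. Cells were the p53RE-bla HCT-116 line, with beta-lactamase driven by p53 response elements.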

[2] = qHTS assay for small molecules that induce genotoxicity in human embryonic kidney cells expressing luciferase-tagged ATAD5 (AID 651632); further: nearly all actives have a fitted effect of over 15% in size
Procedure, shortened: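 Luminescence read-out: after 16 hr compound exposure at 37C, ATAD5-luciferase HEK293T cells received Amplite, 30 min RT, then CCD imaging. A rise in signal marks genotoxic stress.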

[3] = qHTS assay for small molecule agonists of the p53 signaling pathway - cell viability (AID 651633; calls by dose curve; further: nearly all actives have a fitted effect of over 30% in size; further: potency means the concentration at half of the fitted maximal effect)
Procedure, shortened: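 Viability counter-read: CellTiter-Glo luminescence (30 min, room temperature) in the same p53RE-bla plates. These plates had been exposed to compounds for 16 h at 37 C.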

[4] = qHTS assay for small molecule disruptors of the mitochondrial membrane potential - cell viability (AID 720634; calls by dose curve;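 further: human HepG2 liver cancer cells; nearly all actives have a fitted effect of over 20% in size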)
Procedure, shortened: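 Luminescence from CellTiter-Glo (ATP content) gave viability in HepG2 cells, read in the same wells as the MMP dye assay after 1 hr compound exposure at 37 C.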

[5] = qHTS assay to test for compound auto fluorescence at 590 nm (red) in HepG2 cells (AID 720674)
Procedure, shortened: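 Red autofluorescence (Ex/Em 540/590 nm, Rose Bengal sodium equivalents) was measured in HepG2 cells, 2,000 per well in MEM plus 10% FBS, plated overnight at 37 C. Readings were taken 1 hr after adding 23 nL compound or DMSO, at 37 C and 5% CO2.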

[6] = qHTS assay to test for compound auto fluorescence at 535 nm (green) in HepG2 cells (AID 720675)
[7] = qHTS assay to test for compound auto fluorescence at 460 nm (blue) in HEK293 cells (AID 720678)
Procedure, shortened: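 Measured: blue fluorescence (Ex 405/Em 460 nm) of compound-treated HEK293 cells, incubated overnight at 37C with 5% CO2 and scaled to triamterene equivalents.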

[8] = qHTS assay to test for compound auto fluorescence at 590 nm (red) in HEK293 cells (AID 720679)
Procedure, shortened: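 Using HEK293 cells at 2,000 per well, the screen added 23 nL of each compound after cell attachment and incubated overnight (37C, 5% CO2). The plate reader then captured red-label fluorescence, Ex/Em 540/590nm.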

[9] = qHTS assay to test for compound auto fluorescence at 460 nm (blue) in HEK293 cell free culture (AID 720681)
Procedure, shortened: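 Blue fluorescence (Ex 405/Em 460 nm, triamterene-equivalent) was read immediately after pin transfer of compound or DMSO into medium (DMEM, 10% FBS) without cells.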

[10] = qHTS assay to test for compound auto fluorescence at 535 nm (green) in HEK293 cell free culture (AID 720682)
Procedure, shortened: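 Compounds were pin-transferred into cell-free DMEM with 10% FBS, and green fluorescence was read at excitation 485 nm and emission 535 nm. Intensities were expressed as fluorescein-equivalent values.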

[11] = qHTS assay to test for compound auto fluorescence at 590 nm (red) in HepG2 cell free culture (AID 720684)
Procedure, shortened: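 Cell-free; medium MEM + 10% FBS; compound or DMSO added by pintool; read Ex 540/Em 590 nm; Rose Bengal sodium as red reference fluorophore.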

[12] = qHTS assay to test for compound auto fluorescence at 460 nm (blue) in HepG2 cell free culture (AID 720685)
Procedure, shortened: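 Cell-free plates of MEM plus 10% FBS received 23 nL compound or DMSO vehicle; blue-channel (405/460 nm) intensity scored against triamterene as reference fluorophore.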

[13] = qHTS assay to test for compound auto fluorescence at 535 nm (green) in HepG2 cell free culture (AID 720686)
[14] = qHTS assay to test for compound auto fluorescence at 460 nm (blue) in HepG2 cells (AID 720687)
Procedure, shortened: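 Blue-channel autofluorescence (Ex/Em 405/460 nm, triamterene-equivalent) was measured after 1 hr compound exposure at 37 C, 5% CO2. Cells were HepG2, plated overnight at 37 C in MEM plus 10% FBS.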

[15] = target: Glucocorticoid receptor (Homo sapiens) (UniProt P04150); experiment: qHTS assay to identify small molecule antagonists of the glucocorticoid receptor (GR) signaling pathway (AID 720692; active means well fitted inhibition curve with a large enough effect in the signal ratio in the repeat runs, not every such curve was filed as active; the % refers to the signal ratio; further: potency means the concentration at half of the fitted maximal effect)
Procedure, shortened: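 Read-out: beta-lactamase FRET substrate fluorescence, 2 h at room temperature, in HeLa cells stably carrying a GRE-driven bla reporter. Compounds were co-incubated with 5 nM dexamethasone agonist (final) for 18 h at 37 C.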

[16] = qHTS assay for small molecules that induce genotoxicity in human embryonic kidney cells expressing luciferase-tagged ATAD5 - cell viability (AID 651634; calls by dose curve; further: nearly all actives have a fitted effect of over 25% in size)
Procedure, shortened: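 HEK293T ATAD5-luc cells, 2,000/well; compound 15.5 hr, 37C/5% CO2; CellTiter-Fluor 30 min, 37C; fluorescence read.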

[17] = qHTS assay for small molecule disruptors of the mitochondrial membrane potential (AID 720635)
Procedure, shortened: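 Mitochondrial membrane potential tracked with Mito-MPS dye, red aggregates (ex 540/em 590 nm) against green monomers (ex 490/em 535 nm). Compound treatment 1 hr at 37C, dye 30 min in HepG2.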

[18] = qHTS assay to test for compound auto fluorescence at 535 nm (green) in HEK293 cells (AID 720680)
[19] = qHTS assay to test for compound auto fluorescence at 590 nm (red) in HEK293 cell free culture (AID 720683)
Procedure, shortened: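 Red-channel autofluorescence of compounds in culture medium (DMEM, 10% FBS), no cells, measured at 540/590 nm. Rose Bengal sodium is the reference fluorophore for equivalence.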

[20] = target: Glucocorticoid receptor (Homo sapiens) (UniProt P04150); experiment: qHTS assay to identify small molecule agonists of the glucocorticoid receptor (GR) signaling pathway (AID 720691; active means well fitted activation curve with a large enough effect in the signal ratio in the repeat runs, not every such curve was filed as active; the % refers to the signal ratio); settings: GR-bla HeLa, beta-lactamase reporter ratio, 18 h; activation: at 62.4 µM (top of the series) unless noted
Procedure, shortened: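 HeLa GR-bla reporter line; cells pre-incubated 4 h, compound in DMSO 18 h at 37 C; LiveBLAzer B/G FRET substrate 2 h RT; fluorescence intensity read-out.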

Chain of Glucocorticoid receptor (Homo sapiens) (P04150 whole entry, looked up): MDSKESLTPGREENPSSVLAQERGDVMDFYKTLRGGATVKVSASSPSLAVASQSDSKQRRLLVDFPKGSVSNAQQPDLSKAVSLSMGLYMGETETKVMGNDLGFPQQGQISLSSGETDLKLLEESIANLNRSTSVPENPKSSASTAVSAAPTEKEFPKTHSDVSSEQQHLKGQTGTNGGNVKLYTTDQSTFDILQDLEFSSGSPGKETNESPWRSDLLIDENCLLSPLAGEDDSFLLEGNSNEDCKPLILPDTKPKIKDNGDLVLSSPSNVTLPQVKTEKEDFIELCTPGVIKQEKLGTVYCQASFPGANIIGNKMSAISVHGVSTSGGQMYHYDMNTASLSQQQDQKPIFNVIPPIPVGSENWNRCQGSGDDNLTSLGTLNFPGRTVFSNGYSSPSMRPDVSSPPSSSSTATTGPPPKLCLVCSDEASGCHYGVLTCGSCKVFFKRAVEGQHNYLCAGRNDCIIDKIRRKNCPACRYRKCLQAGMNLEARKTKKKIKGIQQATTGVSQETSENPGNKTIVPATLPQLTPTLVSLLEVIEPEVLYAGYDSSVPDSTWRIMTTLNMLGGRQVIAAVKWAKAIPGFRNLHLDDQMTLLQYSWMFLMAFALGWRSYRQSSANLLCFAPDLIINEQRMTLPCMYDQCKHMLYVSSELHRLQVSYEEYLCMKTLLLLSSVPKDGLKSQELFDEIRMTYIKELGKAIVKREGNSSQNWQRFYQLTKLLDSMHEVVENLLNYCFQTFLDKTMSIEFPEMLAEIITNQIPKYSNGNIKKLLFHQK

SMILES	Potency [1]	Potency [2]	Potency [3]	Potency [4]	Potency [5]	Potency [6]	outcome [7]	Potency [8]	outcome [9]	outcome [10]	Potency [11]	outcome [12]	Potency [13]	outcome [14]	Potency [15]	Potency [16]	Potency [17]	outcome [18]	Potency [19]	Potency [20]
O=C(Nc1ccc(S(=O)(=O)N2CCOCC2)cc1)c1cc(Cl)ccc1NS(=O)(=O)c1ccc(Cl)s1	26.6 µM (active)	inactive	9.44 µM (active)	inactive	inactive	inactive	inactive	inactive	inactive	inactive	inactive	inactive	inactive	inactive	26.8 µM (active)					
OC[C@H]1O[C@@H](OCCc2ccc(O)cc2)[C@H](O)[C@@H](O)[C@@H]1O	inactive	inactive		inactive	inactive	inactive	inactive	inactive	inactive	inactive	inactive	inactive	inactive	inactive	inactive	inactive	inactive	inactive	inactive	
C#C[C@]1(O)CC[C@H]2[C@@H]3CCc4cc(OC5CCCC5)ccc4[C@H]3CC[C@@]21C	inactive	inactive		inactive	inactive	inactive	inactive	inactive	inactive	inactive	inactive	inactive	inactive	inactive		inactive			inactive	
CC(=O)[O][Al][O]C(C)=O	inactive	inactive	inactive	inactive	inactive	inactive	inactive	inactive	inactive	inactive	inactive	inactive		inactive				inactive		
c1ccc(C(O[C@H]2CCCN(CCc3ccc4c(c3)OCO4)C2)c2ccccc2)cc1	inactive	inactive		inactive	inactive	inactive	inactive	inactive	inactive	inactive	inactive	inactive				inactive			inactive	inactive
O=CC1CC=CCC1 (configuration not stated)	inactive	inactive		inactive		inactive	inactive	inactive	inactive	inactive	inactive	inactive		inactive		inactive	inactive		inactive	
CCCCC/C=C\C/C=C\CCCCCCCC(=O)NC(C)c1ccccc1 (configuration not stated)	inactive	inactive		inactive	inactive	inactive	inactive	inactive	inactive	inactive	inactive	inactive	inactive	inactive		inactive	inactive	inactive	inactive	inactive
CCCCc1nc2cccnc2n1Cc1ccc(-c2ccccc2-c2nnn[nH]2)cc1	inactive	inactive	inactive		inactive	inactive	inactive	inactive	inactive		inactive	inactive	inactive	inactive				inactive	inactive	
